Compound activity deposited in PubChem by several laboratories.
CCHF vOTU inh-1: blocks the CCHF virus ovarian tumor domain protease; CCHFV vOTU protease, Pep-AMC fluorescence; inhibition, % at 11.5 µM; 370,000 compounds, 0.55% hits
Sa ugtP lethal: growth inhibition of S. aureus ugtP deletion strain; S. aureus RN4220 ugtP deletion, OD600 growth, 16 h; growth inhibition, % (test concentration not listed); 330,000 compounds, 0.54% hits; in the data active = growth inhibition above about 68%
Mtb hypoxia rep: Mtb hypoxia fluorescent reporter inhibition; M. tuberculosis hypoxia-regulated fluorescent reporter, fluorescence; fluorescence inhibition, % (no concentration beside the values); 300,000 compounds, 0.1% hits; in the data active = fluorescence inhibition mostly above about 23%, no sharp cut-off; inactive = mostly below about 17%
RN4220 kill: kills Staphylococcus aureus RN4220; S. aureus RN4220 growth, OD600, 16 h; AID 1259311; inhibition, % (concentration not given with the values); 330,000 compounds, 0.33% hits; in the data active = inhibition above about 85%
PfHsp40 rescue: compounds rescuing yeast from Plasmodium falciparum HSP40 toxicity | 340,000 compounds, 0.68% hits | AID 504582 | S. cerevisiae expressing PfHsp40, growth rescue, ATP luminescence | growth rescue, % at 12.5 µM; in the data active = growth rescue above about 28%, passing the limit was not always enough;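 also: yeast W303a lacking pdr1 and pdr3 grown in galactose medium; growth measured after three days at 30 °C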
BH1578 lux ind: quorum light induction in luxS cqsA deficient V. cholerae | activation, % at 18.7 µM | V. cholerae BH1578 lux reporter, luminescence, 6 h | 350,000 compounds, 0.16% hits; in the data active = activation mostly above about 9.7%, no sharp cut-off
CCHF vOTU inh-2: confirmation of CCHF virus vOTU protease inhibitors; shares compounds with CCHF vOTU inh-1; Recombinant CCHFV vOTU, Pep-AMC fluorescence; inhibition, % at 11.5 µM; 1,900 compounds, 17% hits; AID 686976
Of the large screens only hits and unclear results are named; the others gave an inactive call (follow-up assays come after a bar, where shown); ! = not confirmed by another sample. Shown are actives, neighbours in structure and some others; about 1.7% of the full set was active somewhere. Rule as the data show it, unless noted: active = inhibition above about 30%; inactive = the rest.

CC(CN1CCOCC1)OC(=O)c1ccccc1Br (stereo not given)	CCHF vOTU inh-1 32 | CCHF vOTU inh-2 inactive
Cc1ccc(N(CC(=O)NN=Cc2ccc(OC3CSC3)cc2)S(=O)(=O)c2ccccc2)c(C)c1	none (no result: CCHF vOTU inh-1, PfHsp40 rescue, BH1578 lux ind)
CCOc1cc(C=NNC(=O)c2ccncc2)ccc1OC(=O)c1ccco1	none (not shown: CCHF vOTU inh-1, Mtb hypoxia rep, PfHsp40 rescue, BH1578 lux ind)
O=[N+]([O-])c1cc(Cl)cc(/C=N/n2cnnc2)c1O	none (no result: Sa ugtP lethal, Mtb hypoxia rep, RN4220 kill)
COc1ccc(C(=O)Nc2nc(-c3cccs3)cs2)cc1	none (no result: Sa ugtP lethal, Mtb hypoxia rep, RN4220 kill)
O=C(NCC1CCN(C(=O)C(=O)c2cc3ccccc3o2)CC1)c1cc(C(F)(F)F)cc(C(F)(F)F)c1	CCHF vOTU inh-1 37 (no result: Sa ugtP lethal, Mtb hypoxia rep, RN4220 kill, PfHsp40 rescue, BH1578 lux ind) | CCHF vOTU inh-2 inactive
CC(=O)Nc1cccc(C(=O)NN=Cc2cccnc2)c1	none (no result: CCHF vOTU inh-1, PfHsp40 rescue, BH1578 lux ind)
CC1CN(C(C)CO)C(=O)c2cc(NC(=O)Cc3ccccc3)ccc2OC1CN(C)C(=O)Nc1ccccc1 (stereo not given)	none (no result: CCHF vOTU inh-1, PfHsp40 rescue, BH1578 lux ind)
COC(=O)C1=C(C)N(CCCC(=O)O)C(=O)NC1c1cc2c(cc1[N+](=O)[O-])OCO2 (stereo not given)	none
C#CCOCCOCCOCCNc1nc(N2CCN(C(=O)C(CC(N)=O)n3cc(C(N)CC(N)=O)nn3)CC2)nc(N2CCN(C(=O)C(CC(N)=O)n3cc(C(N)CC(N)=O)nn3)CC2)n1 (stereo not given)	none (no result: CCHF vOTU inh-1, PfHsp40 rescue, BH1578 lux ind)
CCSc1nnc(NC(=O)C(NC(=O)c2cccc(C)c2)C(C)C)s1 (stereo not given)	none (no result: CCHF vOTU inh-1, PfHsp40 rescue, BH1578 lux ind)
CCOc1ccc(NS(=O)(=O)c2ccc(C(=O)N(C)CC(=O)Nc3ccc(OC)cc3)cc2)cc1	none
CN=c1sc2c(n1C)C(=O)c1ccccc1C2=O	CCHF vOTU inh-1 80 (no result: Sa ugtP lethal, Mtb hypoxia rep, RN4220 kill) | CCHF vOTU inh-2 79
CC1CN(C(C)CO)C(=O)c2cc(NC(=O)CCC(F)(F)F)ccc2OC1CN(C)C(=O)Nc1ccc2c(c1)OCO2 (stereo not given)	none (no result: CCHF vOTU inh-1, PfHsp40 rescue, BH1578 lux ind)
CC(C)C(=O)NC(=S)Nc1ccc(S(=O)(=O)N2CCN(C)CC2)cc1	none
Cc1c(NC(=O)C(C)OC(=O)c2sc3ccccc3c2Cl)c(=O)n(-c2ccccc2)n1C (stereo not given)	none
O=C1C(Cc2ccccc2)Nc2ncnc(N3CCOCC3)c2N1Cc1ccc(Cl)cc1 (stereo not given)	CCHF vOTU inh-1 31! | CCHF vOTU inh-2 inactive
CCc1noc(C)c1C(=O)N(C)CC(=O)Nc1ccccc1C(F)(F)F	CCHF vOTU inh-1 36 | CCHF vOTU inh-2 inactive
COc1ccc(NC(=O)c2sc(=O)n(Cc3ccc(F)c(Cl)c3)c2C)cc1OC	CCHF vOTU inh-1 31 (no result: Sa ugtP lethal, Mtb hypoxia rep, RN4220 kill, PfHsp40 rescue) | CCHF vOTU inh-2 inactive
Cn1c(=O)c2c(-c3ccccc3)n(-c3ccc(N)cc3)cc2n(C)c1=O	CCHF vOTU inh-1 98 (no result: Sa ugtP lethal, Mtb hypoxia rep, RN4220 kill, PfHsp40 rescue, BH1578 lux ind) | CCHF vOTU inh-2 92
Cc1c(NC(=O)C(C)OC(=O)c2ccc([N+](=O)[O-])s2)c(=O)n(-c2ccccc2)n1C (stereo not given)	CCHF vOTU inh-1 41 | CCHF vOTU inh-2 45
N#Cc1c(N=Cc2cccs2)sc2c1CCCCC2	none (no result: CCHF vOTU inh-1, PfHsp40 rescue, BH1578 lux ind)
CC1C(=O)OC2C(O)C34C5OC(=O)C3(OC3OC(=O)C(O)C34C(C(C)(C)C)C5O)[C@@]12O (stereo not given in full)	none (no result: CCHF vOTU inh-1, PfHsp40 rescue, BH1578 lux ind)
O=S(=O)(NCC(c1ccco1)N1CCc2ccccc2C1)c1ccc(F)cc1 (stereo not given)	none
CN=c1sc(C(=O)Nc2ccccc2)c(C)n1C	none
CCn1c(C)cc(/C=C2/NC(=O)N(CC(=O)Nc3cccc(C)c3)C2=O)c1C	CCHF vOTU inh-1 31 | CCHF vOTU inh-2 inactive
COc1cc(C=NNC(=O)Cn2ccc(C(F)(F)F)n2)cc(OC)c1OC	none (no result: CCHF vOTU inh-1, PfHsp40 rescue, BH1578 lux ind)
Cc1cc(C)c(S(=O)(=O)NCC(c2ccco2)N2CCc3ccccc3C2)c(C)c1 (stereo not given)	CCHF vOTU inh-1 30 | CCHF vOTU inh-2 inactive
CC1=C(C(=O)N2CCOCC2)CC(CC(=O)NCCN2CCOCC2)C(=O)N1Cc1ccccc1 (stereo not given)	CCHF vOTU inh-1 30 (no result: Sa ugtP lethal, Mtb hypoxia rep, RN4220 kill, PfHsp40 rescue) | CCHF vOTU inh-2 inactive
CCOc1ccc(NC(=O)c2ccc3c(c2)OCCO3)cc1S(=O)(=O)N(CC)CC	CCHF vOTU inh-1 32 | CCHF vOTU inh-2 inactive
C=C1C(O)C(CC(C)C)N(Cc2ccccc2Br)S1(=O)=O (stereo not given)	none (no result: CCHF vOTU inh-1, PfHsp40 rescue, BH1578 lux ind)
Cc1nn(-c2ccccc2)c(N2CCCCC2)c1C=NNC(=O)c1ccncc1	none (no result: CCHF vOTU inh-1, PfHsp40 rescue, BH1578 lux ind)
